Screens deposited in PubChem BioAssay by National Center for Advancing Translational Sciences (NCATS).
A selection: hits, their analogues and other compounds. The true share with any hit is near 3%.
Tau fibril ThT – qHTS for Inhibitors of Tau Fibril Formation, Thioflavin T Binding; Microtubule-associated protein tau (Homo sapiens), P10636; recombinant tau K18 P301L, heparin-induced fibrillization, ThT fluorescence; Potency, µM (titrated, usually from 57.4 µM), for the others: at the highest dose activity, negative = inhibition, most hits filed as inhibitors; 270,000 compounds, 2.1% hits; AID 1460, 2008; also: potency is read from the fitted curve at half-maximal effect; nearly all actives have a fitted effect of over 55% in size
Target sequence (P10636 561-689 P618L limits assumed): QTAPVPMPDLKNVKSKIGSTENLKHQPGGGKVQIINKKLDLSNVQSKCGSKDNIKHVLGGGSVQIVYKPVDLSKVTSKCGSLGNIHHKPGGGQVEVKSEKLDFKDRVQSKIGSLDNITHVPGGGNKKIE
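Heparin-induced fibrillization of the P301L-mutant K18 repeat-domain fragment of human tau was followed by ThT binding in quantitative high-throughput format.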
JMJD2E inh – qHTS Assay for Inhibitors of Human Jumonji Domain Containing 2E (JMJD2E) | Lysine-specific demethylase 4E (Homo sapiens), B2RXH2 | JMJD2E catalytic domain, FDH-coupled NADH fluorescence (FDH is formaldehyde dehydrogenase) | 230,000 compounds, 1.6% hits | Potency, µM (doses to about 57.1 µM), inactives show at the highest dose activity change, negative = inhibition, hits mostly inhibitors; active = well fitted inhibition curve with a large enough effect, not every such curve was filed as active; inconclusive = small, poorly fitted or top-dose-only effect, or another doubt; inactive = no such curve, though single readings can be large or run the other way;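 also: potency is read from the fitted curve at half-maximal effect; 0% = wells with enzyme and -100% = buffer wells without enzyme; nearly all actives have a fitted effect of over 50% in size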
Target sequence (B2RXH2 1-337 limits assumed): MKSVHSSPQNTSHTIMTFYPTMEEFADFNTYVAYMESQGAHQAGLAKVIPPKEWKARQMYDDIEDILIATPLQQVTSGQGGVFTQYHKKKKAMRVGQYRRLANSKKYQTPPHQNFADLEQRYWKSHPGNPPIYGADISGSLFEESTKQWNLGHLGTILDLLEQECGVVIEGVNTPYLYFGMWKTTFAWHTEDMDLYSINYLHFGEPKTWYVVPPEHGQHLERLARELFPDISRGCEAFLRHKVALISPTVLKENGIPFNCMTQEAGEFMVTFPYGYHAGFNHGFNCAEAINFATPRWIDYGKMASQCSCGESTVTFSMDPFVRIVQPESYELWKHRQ
Tau fluor cs – Counterscreen qHTS for Inhibitors of Tau Fibril Formation, Fluorescence Polarization; tau K18 P301L Alexa594 fluorescence, heparin fibrillization; Potency, µM (highest dose often 57.7 µM), without a hit: top-dose activity change, negative = decrease; 280,000 compounds, 0.93% hits; also: potency is read from the fitted curve at half-maximal effect; nearly all actives have a fitted effect of over 55% in size
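Human tau K18 P301L (15 uM unlabeled, 0.24 uM Alexa 594-labeled) in 100 mM sodium acetate pH 7 with 20 uM heparin, 6 hr at 37 C. ThT 30 uM added, 1 hr ambient; Alexa 594 FP and total fluorescence read at 555/632 nm.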
Tau FP inhib – qHTS for Inhibitors of Tau Fibril Formation, Fluorescence Polarization; Microtubule-associated protein tau (Homo sapiens), P10636; K18 P301L tau heparin fibrillization, Alexa594 FP, 6 h; Potency, µM (top dose mostly 57.7 µM), for inactives: at the highest dose activity, negative = inhibition, hits mostly inhibitors; 280,000 compounds, 0.39% hits; also: potency is read from the fitted curve at half-maximal effect; nearly all actives have a fitted effect of over 55% in size
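K18 P301L tau (15 uM unlabeled/0.24 uM Alexa 594-labeled, final) + compound + heparin 20 uM final; 100 mM NaOAc pH 7; 6 hr 37 C; ThT 30 uM final added, 1 hr RT; FP ex 555/em 632 nm.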
Coupling enz – qHTS Assay for Inhibitors of Fructose-1,6-bisphosphate Aldolase from Giardia Lamblia: Coupling assay counterscreen; coupling enzyme system counterscreen, AmpLite Red fluorescence; activity change, negative = inhibition, % at 58.2 µM, hits read low; 290,000 compounds, 0.67% hits; AID 2472, 2010; in the data active = activity change below about -30%
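Fluorescence at 525 nm excitation and 598 nm emission measured inhibition of the coupled detection system without aldolase. Compounds (at 57.5 uM final) were preincubated 10 min at room temperature with coupling enzyme reagent before a 20 min substrate/AmpLite Red step.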
Numbers without * were called inactive; ? = inconclusive; nt = no result given; [ ] = remark or other dose. Unless noted, calls follow the shape of the dose curve; as a rule, active = well fitted curve in the direction sought with a large enough effect; inconclusive = small, poorly fitted or top-dose-only effect, or another doubt; inactive = no such curve, though single readings can be large; an effect the other way counts as inactive or inconclusive. Unless noted, % is scaled to controls: 0 for no effect and ±100 for the full control effect.

SMILES	Tau fibril ThT	JMJD2E inh	Tau fluor cs	Tau FP inhib	Coupling enz
CN1C(=O)c2ccccc2Sc2ccc(NC(=O)NCc3cccc(Cl)c3)cc21	-8.2%	nt	-7.4%	8.4%	nt
Nc1ccc(N2CCCCCC2)cc1	7.08µM*	?	?	14.1µM*	-35.5*
Cc1ccc2c(c1)N/C(=C(\C=C(/Cl)[N+](=O)[O-])[N+](=O)[O-])N2	17.8µM*	?	?	-7.6%	-12.9
COc1cccc(NC(=O)Nc2nnc(CC(=O)Nc3ccccc3)s2)c1	-2.7%	-29.3%	?	12.6µM*	-1.2
CCOC(=O)c1cc[n+](CC(=O)c2ccc(F)cc2)cc1	-5.1%	31.6µM*	-3.8%	-4.6%	2.0
CCCCc1nn2c(N)c(/C=C3\C=Nc4ccccc43)c(=O)nc2s1	6.3%	-2.9%	9.0%	-9.6%	1.4
CN1CCN(c2ccc(NC(=O)c3cccc(OCc4ccccc4)c3)cc2)CC1	?	5.5%	14.1µM*[quencher]	?	-1.4
COc1cccc(NC(=O)Cn2c(=O)n(Cc3ccc4c(c3)OCO4)c(=O)c3oc4ccccc4c32)c1	?	nt	?	28.2µM*	nt
COc1cc(OC)cc(C(=O)Nc2ccc3nc4c(c(Nc5ccc(OC)c(OC)c5)c3c2)CCCC4)c1	31.6µM*	nt	17.8µM*[quencher]	?	nt
CCOC(=O)c1ccc(NS(=O)(=O)c2cn(C)c(C)n2)cc1	0.6%	nt	1.7%	-6.3%	nt
O=C1C(Cl)=C(NCCN2CCCCC2)C(=O)c2ccccc21	10µM*	-8.3%	?	-4.0%	-37.3*
O=C1/C(=C/c2ccco2)SC(=S)N1c1cccnc1	15.8µM*	?	?	?	-25.7
Cc1ccc(C(=O)COC(=O)c2cnccn2)cc1	8.4%	3.3%	10.0%	7.0%	2.7
COc1ccc(C2=CC3=C(Br)C(=O)C(C)(OC(=O)C4CCCC4)C(=O)C3=CO2)cc1 (configuration not stated)	?	-5.2%	-15.1%	?	1.7
O=C1C(=Cc2ccco2)C(=O)c2ccccc21	12.6µM*	-23.5%	?	?	-1.1
FC(F)c1nc2ccccc2[nH]1	-13.3%	-28.5%	8.5%[2.34 µM]	9.5%[2.34 µM]	2.7
CC1=CC2=NC(=O)/C(=C\c3cc(C)n(-c4cccc(Cl)c4)c3C)C(=N)N2O1	-7.5%	28.2µM*	-12.4%	-8.1%	-3.0
Cc1[nH]n(S(=O)(=O)c2ccccc2)c(=O)c1N=Nc1cccc(Cl)c1	nt	nt	nt	nt	1.1
CCOc1ccc(C(=O)/C=C/c2cn(CC(O)CN3CCc4ccccc43)c3ccccc23)cc1 (configuration not stated)	?	nt	?	10.8%	nt
Cc1cc(O)c(Oc2cc(C)cc(O)c2O)c(O)c1	5.62µM*	12.6µM*	?	?	-12.9
COc1cccc(Nc2sc(C(=O)c3ccc(F)cc3)c(N)c2C(=O)NCc2ccc(Cl)cc2)c1	20µM*	nt	?	?	nt
CC(CNC(=S)Nc1cc(F)cc(F)c1)CSc1ccc(Cl)cc1 (configuration not stated)	5.0%	-6.7%	?	28.2µM*	-2.5
CCCCC/C=C\C[C@@H](O)/C=C/C=C\CCC(=O)O	-6.8%	1.8%	-11.2%	2.4%	3.5
O=c1c(OC2OC(CO)C(O)C(O)C2OC2OC(CO)C(O)C(O)C2O)c(-c2ccc(O)cc2)oc2cc(O)cc(O)c12 (configuration not stated)	-4.9%	28.2µM*	-11.3%	-1.2%	-3.8
CSc1ccc(CCNC(=O)NCc2noc3ccccc23)cc1	-3.2%	nt	-19.0%	-10.7%	nt
SMILES	Tau fibril ThT	JMJD2E inh	Tau fluor cs	Tau FP inhib	Coupling enz
COc1cc(CNC(C)c2ccccc2)cc(Br)c1OCc1ccccc1 (configuration not stated)	nt	nt	nt	nt	0.2
Cc1ccc2occ(-c3cc(-c4ccc(F)cc4)nc4c3COc3ccc(F)cc3-4)c(=O)c2c1	5.7%	nt	-0.2%	-17.4%	nt
COc1ccc(NC(=O)Cn2c(=O)oc3cc(S(=O)(=O)NC4CCCC4)ccc32)cc1OC	-3.6%	nt	-13.3%	-9.9%	nt
O=C(NC(NC(=S)Nc1ccc(F)c([N+](=O)[O-])c1)C(Cl)(Cl)Cl)C(c1ccccc1)c1ccccc1 (configuration not stated)	nt	nt	nt	nt	-0.4
COc1ccccc1CNC(=O)c1c(O)c2cc(OC)c(OC)cc2[nH]c1=O	-5.1%	3.55µM*	1.8%	1.0%	3.5
Nc1ccc(C(=O)C(=O)c2ccc(N)cc2)cc1	-6.8%	4.6%	-11.4%	3.6%	3.3
COc1cccc([C@@H]2Oc3ccc(OC)cc3C[C@H]2OC(=O)NS(=O)(=O)c2ccc(F)cc2)c1	-13.7%	4.9%	-15.6%	-8.7%	3.8
COc1ccccc1CNc1nccn(-c2ccccc2)c1=O	-8.6%	nt	-8.9%	-6.9%	nt
CCOc1ccccc1/C=N/NC(=O)Cc1csc(Nc2cccc(C(F)(F)F)c2)n1	-16.6%	-17.1%	20µM*[quencher]	11.3%	-4.5
O=C(Cn1ccc2cc(S(=O)(=O)N3CCCCCC3)ccc21)NCc1cccc(Cl)c1	9.7%	nt	-19.2%	-15.1%	nt
COc1cc(OC)c(NC(=O)c2cc(C(C)=O)n3ccccc23)cc1Cl	?	nt	?	-4.8%	nt
CN(C(=S)Nc1ccc(Oc2ccccc2)cc1)c1ccc(O)cc1	-2.4%	5.3%	-4.2%	0.2%	-50.0*
Nc1sccc1C(=O)c1ccc(Cl)cc1	-12.5%	9.5%	-19.9%	6.7%	0.4
C#CCOc1ccc(C(=O)N(C)c2ccccc2I)cc1	nt	nt	nt	nt	1.2
O=c1c(N2CCN(c3cccc(Cl)c3)CC2)csc2ccccc12	10µM*	nt	-27.3%	11.2%	nt
Cc1ccc(C2C(C#N)=C(N)SC(N)=C2C#N)cc1	?	?	?	-7.9%	-15.6
NC(C(=O)O)(c1ccc(P(=O)(O)O)cc1)C1CC1 (configuration not stated)	-0.1%	nt	-3.3%	3.2%	nt
CCCCN(CC)CCNC(=O)c1cc2c(=O)oc3ccc(C)cc3c2s1	-19.1%	nt	-28.9%	-6.9%	nt
COc1ccc(OC)c(Nc2nc(-c3cccs3)cs2)c1	?	-6.6%	15.8µM*[quencher]	4.2%	0.4
O=C(O)c1cc(Br)ccn1	0.9%	17.8µM*	0.6%	4.5%	-8.5
Cc1c(C(=O)O)oc2c1/C(=N\O)CCC2	-3.1%	0.6%	-3.6%	-1.6%	2.7
